Compounds with a hit are over-represented: about 14% of the library has one in this group of screens.
Lassa entry inh: qHTS for Inhibitors of binding or entry into cells for Lassa Virus | hit rate 1.2% among 300,000 | Potency, µM (doses to about 37.9 µM), most hits filed as inhibitors | Lassa virus pseudotype entry inhibition, cell reporter | AID 540256, 2011; calls by dose curve; tested in HEK293 cells; further: nearly all actives have a fitted effect of over 50% in size
HCV inhibitor: qHTS Assay for Inhibitors of Hepatitis C Virus (HCV); hit rate 3.4% among 340,000; Huh7.5.1 HCVcc-Cre infection, luciferase reporter, 44 h; Potency, µM (highest dose often 41.8 µM), actives largely listed as inhibitors; AID 651820, 2012
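HCVcc-Cre virus at an moi near 0.5 was added right after compound to cells cultured 4 h from seeding (1,000 cells/well). Luciferase activity was determined 44 h later, 15 min after substrate addition at RT.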
Marburg entry inh: qHTS for inhibitors of binding or entry into cells for Marburg Virus; Marburg virus pseudotyped entry inhibition, cell reporter; Potency, µM (series often up to 37.8 µM), most hits filed as inhibitors; hit rate 1.8% among 300,000; AID 540276, 2011; calls by dose curve; tested in HEK293 cells
Pf growth 96h: Primary qHTS for delayed death inhibitors of the malarial parasite plastid, 96 hour incubation | P. falciparum luciferase reporter growth, 96 h | hit rate 6.9% among 320,000 | Potency, µM (doses to about 28.7 µM), actives largely listed as inhibitors
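Two-generation exposure (96 h) targets delayed-death phenotype. Reporter parasites carrying integrated firefly luciferase, in red cells at 2% hematocrit and 0.05% parasitemia final, kept at 37 C, 5% CO2; luminescence loss indicates inhibition.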
Pf growth 48h: Primary qHTS for delayed death inhibitors of the malarial parasite plastid, 48 hour incubation | P. falciparum luciferase growth in erythrocytes, 48 h | Potency, µM (top dose mostly 28.7 µM), usual class: inhibitors | hit rate 5.9% among 310,000
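A one-generation exposure of luciferase-tagged malaria parasites in RPMI 1640/Albumax erythrocyte culture, 37 C and 5% CO2. Inhibition is inferred from decreased luminescence after adding detection reagent.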
HCMV inh: qHTS Assay for inhibitors of the human cytomegalovirus (HCMV); HFF cells, HCMV-luciferase reporter, 72 h; active compounds read low; activity change, negative = inhibition, % at 57.5 µM; hit rate 4.5% among 410,000; AID 1259415, 2018; in the data active means activity change below about -60%; inconclusive means no clear call, values can overlap the other calls; inactive means above about -39%
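HFF cells seeded 16 h at 37C, treated with compounds, infected with luciferase-reporter HCMV at MOI 1 PFU/cell; luciferase read at 72 h post infection, normalized to buffer-only and Salinomycin controls.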
A number is an active result; . = inactive; ? = inconclusive; / = no result given; [ ] = remark or other dose. Unless noted, the call rests on the fitted dose curve; in most records, active means well fitted inhibition curve with a large enough effect; inconclusive means small, poorly fitted or top-dose-only effect, or another doubt; inactive means no such curve, though single readings can be large or run the other way.

SMILES	Lassa entry inh	HCV inhibitor	Marburg entry inh	Pf growth 96h	Pf growth 48h	HCMV inh
COc1ccc(N2CCC[C@@H]2/C=C/C(=O)OCc2ccccc2)cc1	/	/	/	/	/	.
COc1ccc(OC)c(S(=O)(=O)N(C)CC(=O)Nc2ccccc2OC)c1	.	.	.	.	.	.
c1nc(N2CCOCC2)c2c3c(sc2n1)CCCC3	.	?	.	.	?	-64.8
COc1ccccc1CNC(=O)c1ccc(Cl)c(NC2=NC3CS(=O)(=O)CC3S2)c1 (stereo not drawn)	/	.	/	.	.	.
COc1ccccc1CCC(=O)Nc1cccc(S(=O)(=O)N2CCOCC2)c1	.	?	?	.	?	.
COC(=O)C1=C(C)N(Cc2ccccc2)C(=O)N[C@H]1c1cccc(C(F)(F)F)c1	/	0.4µM	.	?	?	.
COc1ccc(-c2nc(NC(=O)C3CC(=O)N(c4ccc5c(c4)OCCO5)C3)sc2C)cc1 (stereo not drawn)	?	?	?	?	.	-96.1
O=C(CN1C(=O)NC2(CCCCC2)C1=O)NCCc1ccccc1	/	.	/	/	/	.
C[C@H]1CN([C@@H](C)CO)C(=O)CCCn2nncc2CO[C@H]1CN(C)S(=O)(=O)c1cccs1	/	/	/	/	/	.
Cc1ccc(-n2c(O)c(/C=N/NC(=O)C3COc4ccccc4O3)c3ccccc3c2=O)cc1 (stereo not drawn)	.	.	?	.	.	-61.1
Fc1ccc(-n2nnc(-c3cccnc3)n2)cc1	/	.	/	.	.	.
CC(C)N1C(=O)C(=O)N(CC(=O)N(C)c2ccccc2)C1=O	/	.	/	.	.	.
COC(=O)Nc1nc(C)c(C(=O)c2ccccc2)s1	?	.	?	.	/	.
Cc1cccnc1CCNCc1c(C(=O)N2C[C@@H](C)O[C@@H](C)C2)nc2ccc(Cl)cn12	.	.	?	.	10µM	.
O=c1c(Cc2ccc(F)cc2)c(O)ccn1Cc1cccc(Cl)c1	?	.	.	13µM	12µM	.
CC(=O)c1cccc(N(C(=O)c2ccco2)C(C(=O)NC2CCCC2)c2ccc(N3CCOCC3)cc2)c1 (stereo not drawn)	.	.	.	.	?	.
Cn1c(=NC(=O)c2ccc(S(=O)(=O)N3CCCC3)cc2)sc2cc(F)ccc21	.	/	/	/	/	.
CCNC(=O)COC(=O)C1C(C(=O)OCC)=C(C)NC(C)=C1C(=O)OCC	.	.	.	/	.	.
O=C(NC1CCCC1)C(c1ccc(N2CCOCC2)cc1)N(Cc1ccco1)C(=O)c1ccco1 (stereo not drawn)	.	.	.	/	?	.
O=C(O)C1=C(O)CCCC1	/	/	.	/	/	/
Cc1ccc(OCC(=O)Nc2cc(-c3cccc(C)c3)nn2-c2ccccc2)cc1	.	/	/	/	/	.
CN(C)CCCN(C(=O)c1ccc(S(=O)(=O)N2CCCCC2)cc1)c1nc2cc3c(cc2s1)OCO3	?	?	?	.	12µM	.
CCc1nc2ccc(C(=O)N(C)Cc3ccco3)cn2c1N(C)CCCc1ccccc1	/	/	/	/	/	.
CC(/C=C1\SC(=S)N(CCCC(=O)Nc2ccc(C(=O)O)cc2)C1=O)=C\c1ccccc1	.	.	.	?	?	.
CCOC(=O)C1=C(CN2CCSCC2)NC(=O)NC1c1cc(C)ccc1C (stereo not drawn)	.	.	.	.	12µM	.
SMILES	Lassa entry inh	HCV inhibitor	Marburg entry inh	Pf growth 96h	Pf growth 48h	HCMV inh
CC(=O)Nc1ccc(S(=O)(=O)NC(C(=O)O)C2=CCC=CC2)cc1 (stereo not drawn)	.	.	.	3.7µM	.	.
O=C(N/N=C/c1ccc2c(c1)OCO2)c1ccc(NC(=O)c2ccc(F)cc2)cc1	.	.	.	.	2.33µM	-86.3
O=C(COC(=O)c1cccc(S(=O)(=O)N2CCCC2)c1)Nc1ccc(Cl)cc1	/	/	/	/	/	.
COc1ccc2c(CN3CCN(c4ccccc4F)CC3)cc(=O)oc2c1	/	/	/	/	/	.
Cc1ccc2nc(SCC(=O)c3ccccc3)nc(=O)n2c1	10µM	.	?	.	.	.
Cc1cc(/C=N/NC(=O)c2ccoc2C)cc(C)c1O	/	/	/	/	/	.
O=C1CCC2S/C(=C/Nc3ccc(C(F)(F)F)cc3)C(=O)N12 (stereo not drawn)	?	.	?	?	.	-78
CCN1C(=O)[C@@H]2[C@@H](c3ccc(-c4ccc5c(c4)OCO5)cc3)N3CCCC[C@@]3(C(=O)OC)[C@@H]2C1=O	/	?	/	13.1µM	?	.
COC1=CC(=O)OC(c2ccc(C#N)cc2)C1 (stereo not drawn)	/	/	/	/	/	.
COc1ccccc1CNC(=O)c1ccc(NC2=NC3CS(=O)(=O)CC3S2)cc1 (stereo not drawn)	/	.	/	12µM	.	.
COc1cccc(OC)c1C(=O)Oc1ccc2c(c1)O/C(=C\c1ccncc1)C2=O	.	.	7.1µM	.	?	-75
Cn1cc(S(=O)(=O)N2CCCCCC2)cc1C(=O)N1CCN(c2ccc(Cl)cc2)CC1	.	/	/	/	/	?
CNC(=S)NCCc1ccc(OC)c(OC)c1	.	.	.	.	.	.
O=[N+]([O-])c1ccc(O)c(/C=N\N=C2c3ccccc3-c3ccccc32)c1	?	?	14µM	.	?	-89
CCCCCc1nc2c(=O)[nH]c3ccccc3c2o1	.	.	.	5.2µM	?	.
CC(C)CCNc1nc(-c2ccco2)c2c(c1C#N)CCCC2	.	.	.	13µM	/	.
O=C(Nc1ccc(-c2csc(Nc3cccc(C(F)(F)F)c3)n2)cc1)c1cc([N+](=O)[O-])cc(C(F)(F)F)c1	/	?	/	0.47µM	0.83µM	-78
CCOC(=O)c1c(C)n(S(=O)(=O)c2ccc(C)cc2)c2ccc(NS(=O)(=O)c3ccc(C)cc3)cc12	6.3µM	/	.	/	/	.
COCCOc1ccc(C(F)(F)F)cc1NC(=O)COC(=O)c1cc([N+](=O)[O-])ccc1N1CCOCC1	?	?	13µM	9.3µM	?	?
O=C1C2C3C=CC(CO)(O3)C2C(=O)N1c1ccccc1-c1ccccc1 (stereo not drawn)	.	.	.	5.9µM	?	/
